Results from the supplement of paper PMC9694430.

Key:
Test in all cases: thermal shift delta Tm vs DMSO control; higher = stronger stabilization (binding)
Settings in all cases: 12.5 µM; protein concentration 2 µM
LOC_OS02G45750-cb003 = test system: LOC_OS02G45750-cb003
How it was run: (§1)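 Rice kinase domain constructs, made in E. coli and purified, were placed in 96-well plates at 2 μM in 19.5 μl of 100 mM potassium phosphate pH 7.5, 150 mM NaCl, 10% glycerol and 5 × SYPRO Orange, with compound in DMSO. A temperature ramp from 25°C to 95°C at 0.05°C/s was used for differential scanning fluorimetry. The melting temperature shift is a triplicate mean compared with DMSO-only protein, derived from Boltzmann fits.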

LOC_OS02G54510-cb004 = test system: LOC_OS02G54510-cb004
How it was run: as §1

LOC_OS03G04050-cb001 = test system: LOC_OS03G04050-cb001
How it was run: as §1

LOC_OS03G12390-cb001 = test system: LOC_OS03G12390-cb001
How it was run: as §1

LOC_OS03G27990-cb004 = test system: LOC_OS03G27990-cb004
How it was run: as §1

LOC_OS03G50450-cb001 = test system: LOC_OS03G50450-cb001
How it was run: as §1

LOC_OS03G50810-cb003 = test system: LOC_OS03G50810-cb003
How it was run: as §1

LOC_OS04G35114-cb001 = test system: LOC_OS04G35114-cb001
How it was run: as §1

LOC_OS04G38480-cb003 = test system: T1, LOC_OS04G38480-cb003
T1 sequence (whole entry): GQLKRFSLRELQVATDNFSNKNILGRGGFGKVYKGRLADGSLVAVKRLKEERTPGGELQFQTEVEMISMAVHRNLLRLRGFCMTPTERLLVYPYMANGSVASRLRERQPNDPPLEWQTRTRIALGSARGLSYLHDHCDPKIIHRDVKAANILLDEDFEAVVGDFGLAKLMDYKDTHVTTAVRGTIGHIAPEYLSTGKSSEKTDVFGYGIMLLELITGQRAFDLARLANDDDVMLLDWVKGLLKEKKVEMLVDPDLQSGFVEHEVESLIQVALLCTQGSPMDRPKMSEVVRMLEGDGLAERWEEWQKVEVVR
How it was run: as §1

LOC_OS04G41100-cb001 = test system: T2, LOC_OS04G41100-cb001
T2 sequence (whole entry): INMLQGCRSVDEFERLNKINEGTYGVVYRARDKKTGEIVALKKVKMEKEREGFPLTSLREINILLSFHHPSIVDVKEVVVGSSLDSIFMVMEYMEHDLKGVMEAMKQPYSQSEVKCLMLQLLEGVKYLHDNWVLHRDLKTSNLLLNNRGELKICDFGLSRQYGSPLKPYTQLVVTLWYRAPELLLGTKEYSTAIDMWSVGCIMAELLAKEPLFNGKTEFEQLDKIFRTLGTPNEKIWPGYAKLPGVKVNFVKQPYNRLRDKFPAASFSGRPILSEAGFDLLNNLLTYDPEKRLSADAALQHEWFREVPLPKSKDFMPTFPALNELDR
How it was run: as §1
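Also: purified Escherichia coli-expressed rice kinase domain construct.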

Row | Compound | thermal shift delta Tm (LOC_OS02G45750-cb003) [°C] | thermal shift delta Tm (LOC_OS02G54510-cb004) [°C] | thermal shift delta Tm (LOC_OS03G04050-cb001) [°C] | thermal shift delta Tm (LOC_OS03G12390-cb001) [°C] | thermal shift delta Tm (LOC_OS03G27990-cb004) [°C] | thermal shift delta Tm (LOC_OS03G50450-cb001) [°C] | thermal shift delta Tm (LOC_OS03G50810-cb003) [°C] | thermal shift delta Tm (LOC_OS04G35114-cb001) [°C] | thermal shift delta Tm (LOC_OS04G38480-cb003) [°C] | thermal shift delta Tm (LOC_OS04G41100-cb001) [°C]
1 | Cc1cc(C(C)Nc2ccccc2)c2nc(N3CCOCC3)cc(=O)n2c1 (stereo not given) | -0.62 | 0.09 | 0.44 | -0.12 | 0.21 | 0.33 | -0.02 | 0.33 | 0.36 | 0.33
2 | COc1cc2c(Oc3ccc(NC(=O)C4(C(=O)Nc5ccc(F)cc5)CC4)cc3F)ccnc2cc1OCCCN1CCOCC1 | 3.41 | 2.08 | 0.79 | 0.18 | 0.69 | 0.65 | 3.35 | 3.93 | 3.42 | 1.7
3 | Cc1ccc(S(=O)(=O)/C=C/C#N)cc1 | -0.28 | 1.4 | 0.67 | -0.03 | -0.15 | 0.08 | -1.25 | 0.08 | 0.47 | -0.67
4 | O=C(c1ccc(F)c(F)c1Nc1ccc(I)cc1F)N1CC(O)([C@@H]2CCCCN2)C1 [Cobimetinib (GDC-0973, RG7420)] | 1.13 | 0.05 | 0.77 | -0.17 | 0.68 | 0.95 | 0.43 | 0.76 | 0.54 | 0.19
5 | COc1cc(N2CCC(N)CC2)ccc1Nc1ncc(Cl)c(-c2c[nH]c3ccccc23)n1 | 2.46 | 1.23 | 0.85 | 14.1 | 5.3 | 8.66 | 6.42 | 3.73 | 4.68 | 1.54
6 | COc1nccnc1NS(=O)(=O)c1ccc(NC(=O)/C=C/c2ccc([N+](=O)[O-])s2)cc1 [Necrosulfonamide] | -0.78 | 0.22 | 0.43 | -0.66 | 1.32 | -0.09 | 0.29 | 1.14 | 0.24 | -0.12
7 | COc1cc(OC)cc(-c2cc3cnc(N)nc3nc2NC(=O)NC(C)(C)C)c1 | 0.88 | 0.19 | 0.34 | 0.31 | 0.16 | 0.18 | 0.24 | 0 | 0.52 | 0.39
8 | NC1(c2ccc(-c3nc4ccn5c(=O)[nH]nc5c4cc3-c3ccccc3)cc2)CCC1 | -0.2 | 0.21 | 0.25 | -0.32 | 0.81 | 0.2 | -0.2 | 0.61 | -0.22 | 0.57
9 | N#Cc1c(NC(=O)c2cccc3ccccc23)sc2c1CCCC2 [JNK Inhibitor IX] | 0.59 | -0.12 | 0.41 | -0.14 | 0.23 | 0.19 | 0.38 | 0.53 | 1.73 | 0.46
10 | C[C@@H]1COCCN1c1cc(=O)n2c(n1)N(Cc1cncc(Cl)c1)[C@H](C(F)(F)F)CC2 | 0.59 | 0.31 | 0.37 | 0.19 | 0.22 | 0.04 | 0.46 | 0.41 | 1.55 | 0.39
11 | CCN1CCN(Cc2ccc(-c3cc4c(N[C@H](C)c5ccccc5)ncnc4[nH]3)cc2)CC1 | 6.37 | 0.94 | -0.21 | 1.63 | 2.76 | 0.56 | 1.13 | 3.16 | 1.7 | 0.38
12 | O=C1NC(=O)C(=Cc2ccc(-c3ccc(F)cc3)o2)S1 (stereo in doubt) | 0.93 | 0.18 | 0.6 | 0.59 | 0.53 | 0.23 | 0.29 | 1.05 | 0.83 | 0.69
13 | Cc1ccc(NC(=O)c2ccc(CN3CCN(C)CC3)cc2)cc1Nc1nc(-c2cccnc2)cs1 [Masitinib (AB1010)] | 0.39 | 0.33 | 0.47 | 0.28 | 0.29 | 0.58 | 0.26 | 0.04 | 0.69 | 0.53
14 | Cn1cc(-c2ccc3c(c2)CCN3C(=O)Cc2cccc(C(F)(F)F)c2)c2c(N)ncnc21 | 4.4 | 2.71 | 0.45 | 0.39 | 0.12 | 0 | 0.95 | 2.08 | 1.08 | 1.28
15 | C=CC(=O)N1CCC(Oc2cc3c(Nc4ccc(Cl)c(Cl)c4F)ncnc3cc2OC)CC1 [Poziotinib (HM781-36B)] | 2.04 | 1.05 | 0 | 3.61 | 0.49 | 1.57 | 0.16 | 4.23 | 1.12 | 0.18
16 | Cn1nccc1Nc1nccc(-c2ccn([C@H](CO)c3ccc(Cl)c(F)c3)c(=O)c2)n1 | 0.71 | 0.28 | 0.29 | 2.16 | 0.03 | 0.11 | -0.12 | 0.45 | 0.14 | 2.7
17 | COc1ccc2c(Oc3ccc(NC(=O)c4c(C)n(CC(C)(C)O)n(-c5ccccc5)c4=O)nc3)ccnc2c1 | 1.4 | 0.7 | 0.2 | 0.21 | 0.18 | 0.38 | 0.39 | 0.36 | 1.95 | 0.3
18 | CC(C)[C@H](CO)Nc1nc(Nc2cccc(Cl)c2)c2ncn(C(C)C)c2n1 [Purvalanol A] | 5.95 | 2.06 | 0.15 | 3.95 | 3.63 | 7.22 | 2.8 | 6.09 | 1.87 | 0.54
19 | O=C(O)c1ccc(Nc2ncc3c(n2)-c2ccc(Cl)cc2C(c2c(F)cccc2F)=NC3)cc1 | 0.27 | 1.01 | 0.54 | -0.49 | 0.21 | 0.06 | 0.12 | 0.54 | 0.01 | 0.55
20 | CC(C)c1ccc2oc3nc(N)c(C(=O)O)cc3c(=O)c2c1 [Amlexanox] | 4.41 | 0.56 | 0.67 | 0.45 | 1.73 | 1.46 | 0.21 | 2.71 | 1.28 | 0.49
